From PubChem BioAssay AID1159580 (chemical genetic matrix, 2015)
About 2,000 (36%) of roughly 5,500 compounds were called active. Not shown: some 18% with an inconclusive outcome. No stated cut-off is given here; in the data, active means normalized growth mostly below about 0.91 (no sharp cut-off); inconclusive means no clear call, values can overlap the other calls; inactive means mostly above about 0.92. The list shows a part of the results.

Test: chemical genetic growth profiling, strain panel (AID 1159580);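 further: tested at 20 µM; growth read once vehicle control cultures reached saturation at 30 °C; 1 = growth at the plate median or of vehicle wells; lower values mean less growth of the strain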
Settings: S. cerevisiae deletion strains, growth OD

Measured: normalized growth

COc1cc2c(CCNC(C)=O)c[nH]c2cc1O
inactive: locus YAL013W, strain DEP1, active compounds read low 1.02 | locus YAL040C, strain CLN3, active compounds read low 1.01 | locus YCL061C, strain MRC1 (second series), active compounds read low 1.01 | locus YDR150W, strain NUM1, active compounds read low 1.01 | locus YDR363W, strain ESC2, active compounds read low 1.02 | locus YER002W, strain NOP16, active compounds read low 1.02 | locus YGR078C, strain PAC10, active compounds read low 1 | locus YJR075W, strain HOC1, active compounds read low 1.02 | locus YMR307W, strain GAS1, active compounds read low 1 | locus YNL128W, strain TEP1, active compounds read low 1.02 | locus YNL175C, strain NOP13, active compounds read low 0.998 | locus YNL197C, strain WHI3, active compounds read low 1.02 | locus YNL224C, strain SQS1, active compounds read low 0.996 | locus YOR083W, strain WHI5 (second series), active compounds read low 1 | locus YPL055C, strain LGE1, active compounds read low 1.02
